Some of the results follow. Results filed as inconclusive are left out. Activity calls are given as the source filed them. Calls come from the whole dose curve; as a rule, active = well fitted inhibition curve with a large enough effect; inconclusive = small, poorly fitted or top-dose-only effect, or effect the other way; inactive = flat fitted curve, though single readings scatter.
biological target: Pyruvate kinase PKM (Homo sapiens) (UniProt P14618); test: Secondary assay for Inhibitors of Human Pyruvate Kinase M2 isoform; settings: purified hPK-M2, LDH-coupled NADH fluorescence kinetic
Sequence (P14618 whole entry, looked up, canonical isoform): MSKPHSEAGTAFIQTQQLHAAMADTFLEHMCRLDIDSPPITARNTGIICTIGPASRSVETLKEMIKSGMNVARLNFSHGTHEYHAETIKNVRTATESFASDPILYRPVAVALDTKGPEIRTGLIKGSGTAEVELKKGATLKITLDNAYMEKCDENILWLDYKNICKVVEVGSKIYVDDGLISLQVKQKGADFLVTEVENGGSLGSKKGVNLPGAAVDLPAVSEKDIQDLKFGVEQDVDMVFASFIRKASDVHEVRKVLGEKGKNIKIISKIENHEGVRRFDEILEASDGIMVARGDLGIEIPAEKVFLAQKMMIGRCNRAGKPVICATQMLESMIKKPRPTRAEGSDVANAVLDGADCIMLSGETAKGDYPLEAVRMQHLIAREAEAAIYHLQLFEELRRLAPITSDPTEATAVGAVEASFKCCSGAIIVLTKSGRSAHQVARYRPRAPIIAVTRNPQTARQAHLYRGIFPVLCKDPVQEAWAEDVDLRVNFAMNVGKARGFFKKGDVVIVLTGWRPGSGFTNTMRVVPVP
From the text: NIH Chemical Genomics Center [NCGC] Matthew G. Vander Heiden, M.D., Ph.D. [Harvard Medical School, 77 Avenue Louis Pasteur, Boston, MA 02115] MLPCN Grant: 1 R03 MH085679-01 NCGC Assay Overview: Human pyruvate kinase muscle 2 (hPK-M2)enzyme was supplied as a highly purified (>95% pure) preparation from Harvard Medical School and a secondary assay was used to evaluate compounds. This assay couples the formation of pyruvate from hPK-M2 using lactate dehydrogenase (LDH) and NADH. The depletion of NADH is followed in a fluorescent-based kinetic assay that follows the formation of pyruvate to lactate, as catalyzed LDH (described by Hannaert et al., 2002)1 Pyruvate kinase substrates, PEP and ADP, were present in the assay at 0.1 mM and 4 mM respectively. In this kinetic assay initial rates were determined by following the fluorescence of NADH depletion.
NCGC Assay Protocol Summary: Three uL of substrate mix (final concentration, 50 mM Tris-Cl pH 8.0, 200 mM KCl, 15 mM MgCl2, 0.1 mM PEP, 4.0 mM ADP, and 0.2 mM NADH) was dispensed into black-solid 1536 well plates. 23 nL of compounds were delivered by a pin tool and 1 uL of enzyme mix (final concentrations, 10 nM hPK-M2 and 1 uM of LDH) was added. Plates were immediately placed in ViewLux (Perkin Elmer) and NADH fluorescence was determined at 30 second exposure intervals for between 3 and 6 minutes. Data were normalized to the basal signal.

Compound	Potency
Cc1ccc(-c2nc3ccccn3c2Nc2ccc(F)cc2)o1	7.3 µM (active)
